Results published in PubChem BioAssay (NCI).
Compounds without any hit were thinned out: in the full panel of roughly 83,000, 20% have a hit.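 Assay: single dose, 48 h. Readout: percent growth (0 = no net growth; negative = cell death). Active: <10.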 Unmarked numbers belong to inactive results. Active and inactive are the calls of the source.

Experiments:
Assay in all cases: NCI-60 one-dose screen, 48 h (100 = growth as untreated, 0 = no growth, -100 = all killed)
Settings in all cases: 10 µM
SNB-75 CNS = test system: SNB-75 CNS
SNB-19 CNS = test system: SNB-19 CNS
U251 CNS = test system: U251 CNS
PC-3 prostate = test system: PC-3 prostate
SK-MEL-5 melanoma = test system: SK-MEL-5 melanoma
UACC-62 melanoma = test system: UACC-62 melanoma
LOX IMVI melanoma = test system: LOX IMVI melanoma
SK-MEL-28 melanoma = test system: SK-MEL-28 melanoma
SN12C renal = test system: SN12C renal
UO-31 renal = test system: UO-31 renal
TK-10 renal = test system: TK-10 renal
ACHN renal = test system: ACHN renal
CAKI-1 renal = test system: CAKI-1 renal
A498 renal = test system: A498 renal
CCRF-CEM leukemia = test system: CCRF-CEM leukemia
MOLT-4 leukemia = test system: MOLT-4 leukemia
SR leukemia = test system: SR leukemia
SK-MEL-2 melanoma = test system: SK-MEL-2 melanoma
EKVX NSCLC = test system: EKVX NSCLC

Structure (SMILES)	growth (SNB-75 CNS)	growth (SNB-19 CNS)	growth (U251 CNS)	growth (PC-3 prostate)	growth (SK-MEL-5 melanoma)	growth (UACC-62 melanoma)	growth (LOX IMVI melanoma)	growth (SK-MEL-28 melanoma)	growth (SN12C renal)	growth (UO-31 renal)	growth (TK-10 renal)	growth (ACHN renal)	growth (CAKI-1 renal)	growth (A498 renal)	growth (CCRF-CEM leukemia)	growth (MOLT-4 leukemia)	growth (SR leukemia)	growth (SK-MEL-2 melanoma)	growth (EKVX NSCLC)
CCCCCCN1CCN(Cc2ccc(N(CC)CC)cc2)C(=O)C1=O	14%	74.4%	17.1%	13.5%	21.4%	45%	45.2%	49.9%	50.8%	34.8%	25.4%	52.4%	41.6%	-4.48% (active)	9.18% (active)	19.1%	3.37% (active)		
O=C1C(=O)c2ccccc2C(O)=C1CCCc1ccc(C2CCCCCC2)cc1	49.3%	52.8%	46.1%	20.9%	25.2%	46.6%	16.5%	49.7%	53.4%	24.2%	61%	38.6%	-34.2% (active)		34.7%	49.2%	38%	88.1%	24.9%
C=C(NC(=O)C(=C)NC(=O)c1csc(C2=NC3c4csc(n4)C4NC(=O)c5csc(n5)C(C(C)(O)C(C)O)NC(=O)C5CSC(=N5)/C(=C/C)NC(=O)C(C(C)O)NC(=O)c5csc(n5)C3(CC2)NC(=O)C(C)NC(=O)C(=C)NC(=O)C(=C)NC(=O)C(C(C)C)NC2C=Cc3c(C(C)O)cc(nc3C2O)C(=O)OC4C)n1)C(N)=O (centres undefined)	-10.9% (active)	16.8%	-46% (active)	9.64% (active)	-56.2% (active)	5.94% (active)	-52.7% (active)		30.4%	-42.2% (active)	-9.31% (active)	-26.8% (active)	15.8%		-31.7% (active)	-15% (active)	5.93% (active)	-17.7% (active)	42.2%
N#CCCN1C/C(=C/c2ccccc2)C(=O)/C(=C/c2ccccc2)C1	62.1%	68%	-0.696% (active)	41.1%	29%	0.851% (active)	-65.5% (active)	54.2%	25.3%	51.6%	95.6%	8.94% (active)	19.1%	106%	-1.14% (active)	4.56% (active)	-2.02% (active)	62.3%	
CCOC(=O)C(=Cc1ccc(Br)cc1)C(=O)OCC	12.7%	63.1%	-46% (active)	-30.4% (active)	-47.9% (active)	-72.6% (active)	-85.7% (active)	-74.5% (active)	-21% (active)	-85.7% (active)	8.18% (active)	-81% (active)			-29.1% (active)	-8.75% (active)	-42% (active)	-61.5% (active)	50.5%
CCCCOc1ccc(NC(=O)Nc2nnc(C)s2)cc1	105%	98.2%	93.2%	92.5%	102%	82.5%	78.9%	106%	93.3%	87%	118%	94.5%		108%	72.9%	90.4%	101%	105%	99.6%
CCOC(=O)N/N=C\C(C)=N\NC(=O)OCC	92.1%	98.5%	92.7%	93%	109%	99.3%	96.2%	103%	94.6%	85.1%	98.8%	99.4%	90.1%	103%		101%	96.6%	111%	
O=C(c1ccc(Cl)cc1Cl)N1CCOCC1	81.8%	103%	105%	96.4%		101%	96.8%		105%	83.4%	101%	103%		91.2%	106%	99.1%		96.5%	
COc1ccc(-c2ccc(-c3ccc(C(=N)N)cn3)o2)cc1	61.1%	91.5%	76.3%	68.3%	72.3%	89.7%	61.8%		74.9%	30.7%	117%	80.6%	75.1%	59.4%	74.3%	52.7%	10.3%	99.5%	
O=C(O)C(SC(C(=O)O)c1ccccc1)c1ccccc1 (centres undefined)	85.6%	104%	98.8%	105%	111%	95.5%	99.4%	102%	99.9%	87.6%	106%	104%	91.8%	107%	97.8%	103%	101%	103%	104%
CN(C)CC(O)c1ccc2cc(Br)c3ccccc3c2c1 (centres undefined)	41.8%	64.7%	56.4%	49%		-64.8% (active)	28.9%	32.7%	53.9%	57.6%	81.8%	17.2%	73.1%		57.9%	31%	4.67% (active)	102%	58.5%
ClCC#CCSc1ncnc2c1ncn2CC#CCCl	-57.5% (active)	13.2%	0.284% (active)	32.3%	9.62% (active)	19.2%	-35.5% (active)	39.5%	20.2%	2.36% (active)	71.1%	11.7%			14.9%	15.4%	14.6%	41.1%	10.5%
COc1cc(-c2cc(/C=C/C(=O)c3ccc4c(c3)OCO4)[nH]n2)cc(OC)c1OC	69.7%	66.5%	43%	59%	95.9%	78.9%	42.8%	94.3%	63.9%	38.7%		84.6%	59.7%	73.7%	0.141% (active)	52.7%	-15.1% (active)	100%	
COc1ccc(-c2nn(-c3cccc(NC(=O)Nc4ccc(Cl)c(C(F)(F)F)c4)c3)cc2-c2ccncc2)cc1Cl	25.6%	32.2%	-41.1% (active)	2.84% (active)	14.7%	-2.96% (active)	19.9%	23%	21.1%	-11.2% (active)	10.3%	12.6%	9.1% (active)	-0.894% (active)	-3.16% (active)	-6.09% (active)	-18.4% (active)		
COc1ccc(-c2nn(-c3cccc(NC(=O)c4ccc5c(c4)OCCO5)c3)cc2-c2ccncc2)cc1Cl	2.6% (active)	70.8%	-9.64% (active)	10.4%	20%	34.1%	29.9%	38.3%	51.6%	16%	36.2%	41.4%	15%	-19.3% (active)		11.3%	-9.34% (active)		
Cc1ccc(NC(=O)Nc2cccnc2)cc1NC(=O)Nc1cccnc1	95.9%	94%	79%	43.4%	64.3%	75.7%	96.6%	98.8%	92%	85.3%	92.1%	83.8%		90.7%	58.2%	66.8%	31.3%	83%	82.4%
COc1cc(C(=O)N2CCN(c3ccccc3OC)CC2)c(N)cc1OCCCN1CCN(c2ccccc2OC)CC1	104%	104%	96.6%	69%	44.4%	79.4%	78.8%	119%	98.6%	62.4%	113%	88.8%		117%	4.33% (active)	53.8%	67.7%	83.2%	83.2%
Cc1ccc(C(=O)N2C/C(=C/c3ccc(F)cc3)C(=O)/C(=C/c3ccc(F)cc3)C2)cc1	59.7%	97.8%	88.9%	85.2%	94.6%	86.3%	54.5%	105%	92.4%	64.3%	102%	103%	81.3%		63.1%	71.6%	20.4%	84%	
CCN(CC)CCCC(C)Nc1nc(-c2ccc(OC)cc2)nc2cc(Cl)ccc12 (centres undefined)	59.6%	74.6%	57%	48.4%	0.434% (active)	-46.9% (active)	32.8%	-70% (active)	58%	45%	88.8%	37%	78.8%	37.4%	57.9%	37.7%	51.8%	98.2%	70.2%
COc1ccc(NC(=O)CSc2nc3ccccc3c(=O)n2CCc2ccccc2)cc1	28.7%	59.4%	71.4%	106%	86.6%	89.8%	92.9%	91.6%	79%	90.2%	109%	93.4%	87.5%	101%				121%	75.2%
ClCCOCCn1cnc2c(Cl)nc(Cl)nc21	57.1%	88.2%	67.3%	35.2%	52.3%	45.1%	-13.9% (active)		63.3%	88%	92.7%	81.3%	-4.35% (active)	93.1%		79.8%	41.5%	67.6%	92.4%
COc1cc(/C=N/NC(=O)c2ccccc2Nc2ccnc(C(F)(F)F)c2)ccc1O	94.1%	93.2%	106%	111%	106%	115%	114%	118%	122%	98.1%	147%	111%	-21.2% (active)	116%		-89.5% (active)	-48.1% (active)	113%	106%
CC(=O)OCc1cc(-c2nc3ccccc3[nH]c2=O)nn1-c1ccc(Cl)cc1	98.6%	89.4%	100%	99%	97.8%	89.3%	102%	107%	105%	98.2%	119%	102%		100%	97.9%	87.6%	105%	100%	104%
COc1cc2c(cc1OCCCN1CCN(c3ncnc4ccccc34)CC1)N=CC1CCCN1C2=O (centres undefined)	-29.8% (active)	12%	1.3% (active)	-53% (active)	-95.7% (active)	-91.8% (active)	-39.4% (active)	-9.59% (active)	3.4% (active)		-7.43% (active)	2.77% (active)	-12.1% (active)		-45.8% (active)	-44.3% (active)	-43.4% (active)	6.33% (active)	-38.6% (active)
CCCCCCCCCCCCCCCCCC(=O)OCCCCCCC	98.3%	116%	100%	92.9%	110%	110%	96.5%	122%	105%	87.6%	113%	107%	88%		85%			127%	90.8%
COc1ccc2c(c1)N(CCO)C1=C(C(=O)OC1)C2c1ccccc1 (centres undefined)	14.6%	41.1%	20.9%	27.1%	9.35% (active)	20.1%	43.3%	53.7%	48.1%	47.1%	44.7%	48.6%	14.9%	-5.47% (active)	20%	35.4%	20.7%		45%
COc1ccc(/C=C/C(=O)Nc2ccc(-c3nc4ccc(F)cc4s3)cc2)cc1	102%	99%	95.4%	94.6%	86.8%	99.8%	94.7%	109%	93.8%	84.2%	104%	107%	95.5%	105%		71.8%	80.8%	117%	85.3%
COc1cc2cc3c(nc2cc1OC)CCN3Cc1ccc(NC(=O)Nc2cc(C(F)(F)F)cc(C(F)(F)F)c2)cc1	69.1%	71.9%	64.1%	39.6%	89.9%	80.7%	75.4%	98.5%	74.3%	57.7%	85.6%	69.6%	69.4%	58.4%	51.7%	36.9%	55.2%	80.2%	
